According to PubChem BioAssay (Tox21):
Activity calls are given as the source filed them. Where a call stands in place of a potency, no number is given. Calls come from the whole dose curve.
Potency is the fitted concentration of half-maximal effect.

The molecules below were run against Gonadotropin-releasing hormone receptor (Homo sapiens) (UniProt P30968) (assay: Human gonadotropin-releasing hormone receptor (GnRHR) small molecule agonists, calcium flux assay in GnRHR-HEK293 cells (AID 1920063; note: nearly all actives have a fitted effect of over 35% in size)). Conditions: calcium flux fluorescence, agonist mode; series mostly up to 57.6 µM.
Sequence of Gonadotropin-releasing hormone receptor (Homo sapiens) (P30968 whole entry, looked up): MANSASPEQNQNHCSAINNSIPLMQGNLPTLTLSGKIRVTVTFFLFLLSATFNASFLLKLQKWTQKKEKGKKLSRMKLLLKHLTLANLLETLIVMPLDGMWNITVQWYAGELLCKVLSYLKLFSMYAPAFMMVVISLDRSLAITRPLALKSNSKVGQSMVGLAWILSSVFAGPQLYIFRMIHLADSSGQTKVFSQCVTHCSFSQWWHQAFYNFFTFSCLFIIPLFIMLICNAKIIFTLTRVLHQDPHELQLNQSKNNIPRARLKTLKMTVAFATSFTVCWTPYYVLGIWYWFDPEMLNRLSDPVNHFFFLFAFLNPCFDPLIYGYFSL
From the text: National Center for Advancing Translational Sciences [NCATS]
Division of Preclinical Innovation [DPI]
U.S. Environmental Protection Agency [EPA]
National Institutes of Environmental Health Sciences [NIEHS]
National Toxicology Program [NTP]
U.S. Food and Drug Administration [FDA]
Gonadotropin-releasing hormone receptor (GnRHR) is a G-protein-coupled receptor (GPCR) and acts (through phospholipase C) to increase intracellular inositol trisphosphate and then release intracellular calcium stores. Cell-based GnRHR-Hek293 calcium influx assay is using HEK293 cells that have been genetically engineered to express the human GnRHR, which activity can be measured by calcium signaling. A compound/drug can activate (agonist) GnRHR that can be monitored by levels of intracellular calcium.
GnRHR-HEK293 cells developed by Codex Corp contain human GnRHR reporter gene, which was stably integrated into HEK 293 cells. The compound activation can be detected by fluorescence intensity via calcium flux assay. This cell line has been used to screen the Tox21 10K compound library to identify GnRHR agonists.
GnRHR-Hek293 cells were dispensed at 1500cells/4uL/well in 1536-well black wall/clear bottom plates using a multidrop dispenser. After the assay plates were incubated at a 37 C/5% CO2 incubator for 18 hours, 4 uL of Calcium Dye Solution was added to each well. The plates were incubated at 37 C for 1 hour. For agonist mode, 23 nL of compounds dissolved in DMSO, positive controls or DMSO only was transferred to the assay plate by a pin tool station. The fluorescence intensity in the plates was measured using FDSS 7000EX kinetic plate reader with a filter set of Ex/Em=480/540 for 3 min at 1 sec intervals. Each test compound was measured at 15 concentrations and in triplicates.
For `C[C@H](N)C(=O)c1ccccc1`, the Potency was “inactive”.
In the case of `CCOP(=O)(OCC)Oc1cc(C)nc(C(C)C)n1`, the Potency is reported as “inactive”.
`Clc1ccc(C(OCCN2CCCCC2)c2ccccc2)cc1` (stereo not given) was tested, and the Potency was “inactive”.
For `CN1[C@@H]2CC[C@H]1CC(OC(=O)c1cc(Cl)cc(Cl)c1)C2` (stereo not given in full), the Potency was “inactive”.
For `CC(C)c1c(CN(C)C(C)Cc2ccccc2)n(C)n(-c2ccccc2)c1=O` (stereo not given), the Potency was “inactive”.
With `CCN(CC)c1nc(C)cc(OP(=S)(OC)OC)n1` the Potency was “inactive”.
`CC(C)[C@@H](C(=O)O[C@@H](C#N)c1cccc(Oc2ccccc2)c1)c1ccc(Cl)cc1` was tested, and the Potency was “inactive”.
With `C[N+](C)(C)CCOC(=O)C(O)(c1ccccc1)c1ccccc1` the Potency was “inactive”.
`CCC1CCC(=O)O1` (stereo not given) was tested, and the Potency was “inactive”.
For `COc1ccc(/C(=C/C(=O)N2CCOCC2)c2ccc(Cl)cc2)cc1OC`, the Potency was “inactive”.
For `CCSC(C)CC1CC(=O)C(/C(CC)=N/OC/C=C/Cl)=C(O)C1` (stereo not given), the Potency was “inactive”.
`CNNC` was tested, and the Potency was “inactive”.
For `CCC1(CCC(C)C)C(=O)NC(=O)NC1=O`, the Potency was “inactive”.
`CC1Sc2c(C(=O)O)c(=O)c3cc(F)c(N4CCNCC4)cc3n21` (stereo not given) was tested, and the Potency was “inactive”.
With `c1csc(-c2ccc(-c3cccs3)s2)c1` the Potency was “inactive”.
For `Nc1c(Br)cc(Br)c2c1C(=O)c1ccccc1C2=O`, the activity change was 1.8% [at 11.8 µM, hits give high values] (inactive).
In the case of `NCC1(CC(=O)O)CCCCC1`, the Potency is reported as “inactive”.
In the case of `CCN[C@H](C)Cc1cccc(C(F)(F)F)c1`, the Potency is reported as “inactive”.
In the case of `C#CC(O)(C=CCl)CC` (stereo not given), the Potency is reported as “inactive”.
For `O=c1[nH]c2ccccc2n1C1CCNCC1`, the Potency was “inactive”.
`c1coc(-c2nc3ccccc3[nH]2)c1` was tested, and the Potency was “inactive”.
`Cc1ccc2c(c1)C1CN(C)CCC1N2` (stereo not given) was tested, and the activity change was 1.2% [at 11.8 µM, hits give high values] (inactive).
In the case of `CC(Cl)CN(C)C` (stereo not given), the Potency is reported as “inactive”.
For `FC(F)C(F)(F)OCC(Cn1cncn1)c1ccc(Cl)cc1Cl` (stereo not given), the Potency was “inactive”.
`O=[N+]([O-])c1ccc2ccc3cccc4ccc1c2c34` was tested, and the Potency was “inactive”.
In the case of `O=C(CCCN1CCC(n2c(=O)[nH]c3ccccc32)CC1)c1ccc(F)cc1`, the Potency is reported as “inactive”.
`COC(=O)c1ccccc1S(=O)(=O)NC(=O)Nc1nc(C)cc(C)n1` was tested, and the Potency was “inactive”.
For `CC(C)N(CCC(C(N)=O)(c1ccccc1)c1ccccn1)C(C)C` (stereo not given), the Potency was “inactive”.
`O=C(Nc1ccc(F)cc1F)c1cccnc1Oc1cccc(C(F)(F)F)c1` was tested, and the Potency was “inactive”.
In the case of `C/C(=C\c1ccccc1)[N+](=O)[O-]`, the Potency is reported as “inactive”.
In the case of `CC(=O)Nc1cc([As](=O)(O)O)ccc1O`, the Potency is reported as “inactive”.
For `O=S(=O)(O)C(F)(F)C(F)(F)C(F)(F)C(F)(F)F`, the Potency was “inactive”.
With `CCCCCCCCCCCCCN1CC(C)OC(C)C1` (stereo not given) the Potency was “inactive”.
`Nc1ccc(Cc2ccc(N)c(Cl)c2)cc1Cl` was tested, and the Potency was “inactive”.
With `Nc1nc(N)c(N)c(N)n1` the Potency was 39.1 µM (active).
In the case of `CNC(=O)N(C)c1nc2ccccc2s1`, the Potency is reported as “inactive”.
With `CC(Cc1ccc(O)cc1)NCC(O)c1cc(O)cc(O)c1` (stereo not given) the Potency was 0.0338 µM (active).
In the case of `O=C(O)C(O)C(O)C(=O)O` (stereo not given), the Potency is reported as “inactive”.
`C=CC(=C)C` was tested, and the Potency was “inactive”.
In the case of `C=CC(=O)OCC(COC(=O)C=C)(COC(=O)C=C)COC(=O)C=C`, the Potency is reported as “inactive”.
